Shown are actives, neighbours in structure and some others; about 4.1% of the full set was active somewhere.
AmpC inh detg – blocks E. coli AmpC beta-lactamase in detergent assay; AmpC hydrolysis of nitrocefin, absorbance 480 nm, 0.01% Triton; actives 0.041% (n = 370,000); AID 485294; Potency, µM (top dose mostly 114 µM), for the others: at the highest dose activity change, negative = inhibition, hits mostly inhibitors; P00811;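 also: 0% = no-compound wells and -100% = no-enzyme wells; nearly all actives have a fitted effect of over 25% in size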
Target sequence (P00811 whole entry, looked up): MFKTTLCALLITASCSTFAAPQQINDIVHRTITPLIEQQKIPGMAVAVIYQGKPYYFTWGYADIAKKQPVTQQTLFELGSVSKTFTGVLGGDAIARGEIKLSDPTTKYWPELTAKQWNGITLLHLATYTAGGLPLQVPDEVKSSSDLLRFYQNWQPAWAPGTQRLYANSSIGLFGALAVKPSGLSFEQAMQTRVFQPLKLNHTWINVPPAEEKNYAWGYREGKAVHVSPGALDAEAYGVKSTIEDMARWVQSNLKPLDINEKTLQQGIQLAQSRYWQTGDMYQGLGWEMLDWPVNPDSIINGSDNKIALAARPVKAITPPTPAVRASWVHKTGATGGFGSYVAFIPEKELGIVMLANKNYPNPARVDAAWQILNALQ
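AmpC (5.3 nM in the dispensed reagent) in 20 mM phosphate pH 7.0 with 0.01% (detergent screen) or 0.0001% Triton X-100 was preincubated with compounds for 15 min at room temperature. Nitrocefin was then added from an 800 uM solution, and hydrolysis was followed at 480 nm.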
AmpC no deterg – inhibitors of E. coli AmpC beta-lactamase without detergent. P00811. AmpC nitrocefin hydrolysis, absorbance 480 nm, 0.0001% Triton. Potency, µM (top dose mostly 57.1 µM), without a hit: top-dose activity change, negative = inhibition, actives largely listed as inhibitors. actives 0.52% (n = 330,000);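 also: plate controls were no compound for no effect and no enzyme for full effect; nearly all actives have a fitted effect of over 20% in size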
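AmpC (5.3 nM in the dispensed reagent) in 20 mM phosphate pH 7.0 with 0.01% (detergent screen) or 0.0001% Triton X-100 was preincubated with compounds for 15 min at room temperature. Nitrocefin was then added from an 800 uM solution, and hydrolysis was followed at 480 nm.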
AMA1-RON2 inh – inhibitors of Plasmodium falciparum AMA1-RON2 interaction | actives 0.2% (n = 360,000) | AlphaScreen AMA1-biotinylated RON2 peptide binding | AID 720542 | Potency, µM (highest dose often 58.2 µM), inactives show top-dose activity change, negative = inhibition, usual class: inhibitors;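 also: 0% = vehicle wells and -100% = peptide control; nearly all actives have a fitted effect of over 45% in size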
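AMA1 (3D7) with his tag at 25 nM final met compounds first, then biotinylated RON2 peptide at 25 nM; detection used donor plus acceptor beads, 10 µg/mL apiece, read by AlphaScreen after 30 min at room temperature.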
Sm TGR inh – blocks Schistosoma mansoni thioredoxin glutathione reductase; purified TGR, DTNB reduction, TNB absorbance 405 nm; Potency, µM (top dose mostly 114 µM), for the others: at the highest dose activity change, negative = inhibition, most hits filed as inhibitors; Q962Y6; AID 485364; actives 3% (n = 360,000); also: nearly all actives have a fitted effect of over 60% in size
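First, TGR (20 nM dispensed) and NADPH were mixed with compound. Second, a 15 min room-temperature incubation followed. Third, further NADPH and then DTNB were added to start the reaction. Finally, TNB absorbance was monitored kinetically.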
FMDV inh – antivirals against foot and mouth disease virus; FMDV antiviral cell-based qHTS; Potency, µM (doses to about 57.9 µM), for inactives: top-dose activity change, negative = inhibition, actives largely listed as inhibitors; actives 1.2% (n = 410,000); AID 1159524; calls by dose curve; tested in HEK293T cells; also: read-out not given here; nearly all actives have a fitted effect of over 45% in size
Starred values were filed as active, the others as inactive; ? = inconclusive; / = no result given; [ ] = remark or other dose. Unless noted, calls follow the shape of the dose curve; as a rule, active = well fitted curve in the direction sought with a large enough effect; inconclusive = small, poorly fitted or top-dose-only effect, or another doubt; inactive = no such curve, though single readings can be large; an effect the other way counts as inactive or inconclusive. Unless noted, % is scaled to controls: 0 for no effect and ±100 for the full control effect; potency is read from the fitted curve at half-maximal effect.

SMILES | AmpC inh detg | AmpC no deterg | AMA1-RON2 inh | Sm TGR inh | FMDV inh
CC(=O)c1cccc(S(=O)(=O)NCCc2csc3nc(-c4ccc(F)cc4)nn23)c1 | 2% | / | / | 2% | 10%
COc1ccc(OC)c(C2C(C(N)=O)=C(C)Nc3nc(CCCO)nn32)c1 (stereo not drawn) | ? | 1.6µM* | 9% | 1% | -19%
O=C(N/N=C/C=C/c1ccco1)c1cnccn1 | 3% | -5% | 21% | 10µM* | 31%
CC1(C(=O)NCc2ccc(F)c(F)c2)Cc2c(-c3cccc(C(F)(F)F)c3)ccnc2O1 (stereo not drawn) | / | / | 0% | / | -14%
Oc1ccc(Cl)cc1C1=NNC(c2cc(Br)cc3c2OCOC3)C1 (stereo not drawn) | -7% | -59% | 95% | 25µM* | -3%
CC(C)CC(=O)Nc1ccc(C(=O)CN2CCC(C)CC2)cc1 | -1% | -20% | 2% | 20µM* | -3%
Cc1nc2[nH]c(=S)[nH]c(=O)c2nc1C | / | / | 10% | / | 7%
CCN1CCN(C(=O)c2cc(-c3ccc(Cl)s3)nc3ccccc23)CC1 | 1% | 185% | -13% | ? | 0%
O=C(CCl)Nc1cc(-c2ccccc2)nn1-c1ccccc1 | 5% | -19% | 0% | 13µM* | -67%
O=C(N/N=C/c1ccncc1)c1ccccn1 | 6% | -18% | 37% | 0% | 34%
COC(=O)/C=C1/SC(=NC(=O)c2cccc([N+](=O)[O-])c2)NC1=O | -6% | ? | -6% | -17% | -27%
Cc1oc(/N=C/c2ccccc2)c(C#N)c1C | ? | -14% | -10% | -3% | 43%
Cc1cc(C)c(C(=O)N2CCCC(CNS(=O)(=O)c3cccs3)C2)o1 (stereo not drawn) | -4% | -1% | 5% | -3% | ?
NC(=S)N/N=C/c1ccc(-c2cc(Cl)c(Cl)cc2Cl)o1 | 0% | 20µM* | 64% | 12% | -15%
CC(=O)Nc1cccc(NC(=S)Nc2ccc(F)c(Cl)c2)c1 | -4% | -27% | 9% | 28µM* | 8%
COc1cc(/C=N/NC(=O)c2cccs2)ccc1O | -3% | -24% | 8% | -5% | 4%
CCc1ccc(NC(=O)C2CCCN2S(=O)(=O)c2ccc3c(c2)CCCC(=O)N3)cc1 (stereo not drawn) | 3% | / | / | 11% | 0%
COc1ccc(-c2cc3c(nn2)-c2ccccc2C3=O)cc1 | ? | -8% | -15% | 0% | 10µM*
O=C(Nc1ccccc1F)c1ccc(O)c2ncccc12 | -14% | -32% | / | -3% | /
O=C(NCCCc1nc2ccccc2n1Cc1ccc(Cl)cc1)C1CCCCC1 | 1% | / | / | -2% | ?
CN(C)S(=O)(=O)N(CC(=O)Nc1ccc(C(F)(F)F)cc1)c1ccccc1 | 20% | / | / | 10% | -17%
CC(=O)Nc1ccc(NC(=O)C(Cc2ccccc2)N2Cc3ccccc3C2=O)cc1 (stereo not drawn) | 18% | / | / | 3% | 1%
Cc1ccc(CNc2ncnc3sc(C(=O)N4CCC(N5CCCC(O)C5)CC4)c(C)c23)o1 (stereo not drawn) | / | / | / | / | -2%
CCC1CCCCN1C(=O)Cn1c(=O)n(-c2ccccc2C(F)(F)F)c(=O)c2c(C)c(C(=O)N(C)C)sc21 (stereo not drawn) | 8% | / | / | -10% | -13%
COc1ccc(N2CCN(c3nc4ccc(C)cn4c(=O)c3C=O)CC2)cc1 | 2% | -2%[2.29 µM] | -8% | -34% | -16%
SMILES | AmpC inh detg | AmpC no deterg | AMA1-RON2 inh | Sm TGR inh | FMDV inh
Cc1ccc2[nH]c3c(c2c1)CCCC3C(N)=O (stereo not drawn) | 5% | -8% | 4% | -11% | 2%
Cc1ccccc1OCC(=O)N(Cc1ccco1)c1c(N)n(Cc2ccccc2)c(=O)[nH]c1=O | 0% | -35% | -6% | 45µM* | -9%
Cc1ccc2cc(C#N)c(SCC(=O)NCc3ccco3)nc2c1 | ? | -51% | -4% | 35µM* | 11%
O=C(CNC(=O)c1ccc(Cl)cc1)OCc1cc(=O)n2ccsc2n1 | 7% | / | / | 35µM* | -15%
CCOc1ccc(NC(=O)CN2CCN(CC(=O)c3ccc(OC)c(OC)c3)CC2)cc1 | 1% | 40% | 17% | 32µM* | -4%
CC(=O)OCC1=C(C(=O)O)N2C(=O)[C@@H](NC(=O)Cc3cccs3)[C@H]2SC1 | 7.1µM* | 8.9µM* | 0% | ? | 0%
COc1ccc(CNC(=O)C2CCN(C(=O)N3CCOc4ccc(Cl)cc43)CC2)cc1 | 1% | / | / | -8% | -25%
C=CCOc1ccccc1C(=O)/C=C1/C(=O)Nc2ccccc21 | -3% | -30% | -7% | -15% | 40µM*
CCc1nnc(NC(=O)CSc2ccc(-c3ccco3)nn2)s1 | 0% | -13% | -5% | 7.1µM* | 2%
Cc1ccc2c(c1)C(=O)C1(O)CCN(c3ccccc3)C1=N2 (stereo not drawn) | / | / | / | / | -16%[97.4 µM]
CCn1nc(C)c2c(-c3ccccc3)cc(=O)n(C(C)C(=O)Nc3ccc(OC)c(OC)c3)c21 (stereo not drawn) | 12% | / | / | 2% | -24%
COc1cccc(-c2nc(CS(=O)CC(=O)O)c(C)o2)c1 (stereo not drawn) | -1% | -13% | 5% | ? | -4%
COCCCNC(=O)CS(=O)Cc1nc(-c2ccccc2C)oc1C (stereo not drawn) | -17% | 2% | 18% | 40µM* | -20%
O=C(O)c1cccc(COc2ccccc2Cl)c1 | -2% | 1% | -4% | -4% | 1.4µM*
Cc1cccc(N2CC(C)Cn3c2nc2c3c(=O)n(CC(=O)O)c(=O)n2C)c1 (stereo not drawn) | 1% | / | / | 17% | -3%
Cc1ccc(S(=O)(=O)N(C)C)cc1NC(=S)Nc1ccc2cn[nH]c2c1 | -12% | -21% | 24% | 18µM* | -8%
Cc1ccc(C(=O)N/C(=C/c2ccco2)C(=O)Nc2cccc(C(=O)O)c2)cc1 | -11% | -25% | 6% | 45µM* | 16%
Cc1ccc2nc(SCC(=O)NCc3ccco3)c(C)cc2c1 | 5% | -22% | 15% | 40µM* | -14%
C=C1C(=O)[C@@]23[C@H](O)C[C@@H]4C(C)(C)CC[C@H](O)[C@@]4(C)[C@@H]2CC[C@@H]1[C@H]3O | ? | 1% | 19% | 20µM* | ?
CC(=O)N=c1sc2nc3ccccc3nc2n1N(C(C)=O)C(C)=O | ? | -15% | 38% | 50µM* | -5%
CC(C)(C)S(=O)N1Cc2ccc(CO)cc2[C@@H]1CCO (stereo partly drawn) | / | / | 36% | / | 40µM*
O=C(NCc1ccco1)/C(=C/c1ccco1)NC(=O)c1ccc(Br)o1 | -8% | -34% | 11% | 40µM* | -6%
